Screens as filed in PubChem BioAssay.
TDP1 inh = TDP1 (human) enzyme inhibition | Q9NUW8 | recombinant TDP1, AlphaScreen DNA substrate cleavage | Potency, µM (titrated, usually from 130 µM), for the others: at the top dose activity change, negative = inhibition, most hits filed as inhibitors | 350,000 compounds, 0.28% hits | AID 485290; further: nearly all actives have a fitted effect of over 40% in size
Target sequence (Q9NUW8 whole entry, looked up): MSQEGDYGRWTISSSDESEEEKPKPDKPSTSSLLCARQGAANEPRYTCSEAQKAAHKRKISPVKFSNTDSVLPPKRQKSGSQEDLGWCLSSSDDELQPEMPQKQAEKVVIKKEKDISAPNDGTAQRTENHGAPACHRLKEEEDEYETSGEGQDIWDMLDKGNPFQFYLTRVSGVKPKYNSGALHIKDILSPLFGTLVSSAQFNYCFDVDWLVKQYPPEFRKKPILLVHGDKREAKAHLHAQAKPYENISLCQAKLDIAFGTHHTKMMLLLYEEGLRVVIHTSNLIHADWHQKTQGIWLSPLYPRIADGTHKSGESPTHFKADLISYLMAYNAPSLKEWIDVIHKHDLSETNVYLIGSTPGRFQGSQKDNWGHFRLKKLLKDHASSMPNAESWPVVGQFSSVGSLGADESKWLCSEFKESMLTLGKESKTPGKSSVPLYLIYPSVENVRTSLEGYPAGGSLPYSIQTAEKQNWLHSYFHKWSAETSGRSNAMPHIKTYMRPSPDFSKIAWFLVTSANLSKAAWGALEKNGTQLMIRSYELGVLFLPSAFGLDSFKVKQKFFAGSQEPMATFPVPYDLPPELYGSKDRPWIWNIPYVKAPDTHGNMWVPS
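Recombinant human Tdp1 (E. coli-expressed, 1 nM final) preincubated with compounds 15 min at room temperature, then 5'-biotin/3'-phosphotyrosine-FITC DNA substrate (15 nM final) added for 5 min. AlphaScreen beads (10 ug/ml final) added 10 min; cleavage lowers signal.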
VDR inh = blocks the human vitamin D receptor; VDR-SRC2-3 peptide fluorescence polarization, 2 h; 400,000 compounds, 0.93% hits; Potency, µM, for the others: max response, negative = inhibition, most hits filed as inhibitors; P11473
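Measured by FP: displacement of SRC2-3 coactivator peptide from VDR by library compounds, following a two-hour ambient incubation.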
KAT2A inh = GCN5L2 (KAT2A) acetyltransferase inhibition; Q92830; GCN5L2 HAT assay, ThioGlo1 CoA-SH fluorescence; Potency, µM (doses to about 58.9 µM), for the others: at the top dose activity change, negative = inhibition, actives largely listed as inhibitors; 390,000 compounds, 0.21% hits
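ThioGlo1-coupled HAT assay: 20nM GCN5L2, 70uM acetyl-CoA, 75uM H3(1-25) peptide, pH 7.5. Fluorescence read at 340/540nm at start and after 20 min at room temperature.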
PLK1 PBD inh = PLK1 (human) polo-box domain binding inhibition | Plk1 PBD binding of FITC phosphopeptide, fluorescence polarization | Potency, µM, inactives show max response, negative = inhibition, most hits filed as inhibitors | 360,000 compounds, 2.8% hits; further: series mostly up to about 57 µM; nearly all actives have a fitted effect of over 65% in size
TDP1 cell CPT = DT40-hTDP1 cell growth loss with CPT; chicken DT40 Tdp1-/-;hTDP1 cells + 20 nM CPT, ATP luminescence, 48 h; Potency, µM (series often up to 46.2 µM), for the others: top-dose activity change, negative = growth inhibition, hits mostly inhibitors; 420,000 compounds, 12% hits; AID 686979; further: nearly all actives have a fitted effect of over 55% in size
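Chicken DT40 Tdp1-/- cells stably complemented with human TDP1 were seeded at 400 cells/well in medium containing 20 nM camptothecin, exposed to pin-transferred compounds, and grown at 37 °C for at least 48 hr. Viability was read as ATP luminescence.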
DT40 TDP1 no CPT = qHTS for Inhibitors of human tyrosyl-DNA phosphodiesterase 1 (TDP1): qHTS in cells in absence of CPT; Potency, µM (doses to about 46.2 µM), without a hit: top-dose activity change, negative = growth inhibition, usual class: inhibitors; DT40 Tdp1-/- hTDP1 cells, no CPT, ATP luminescence, 48 h; 420,000 compounds, 15% hits; AID 686978, 2013; further: nearly all actives have a fitted effect of over 55% in size
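Seeded 400 DT40-hTDP1 cells/well (vehicle DMSO, no 20 nM CPT); pinned compounds; ≥48 hr at 37 °C; CellTiter-Glo luminescence as viability measure.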
Numbers without * were called inactive; u = inconclusive; x = no result shown; [ ] = another dose, or the depositor's remark. This is a sample that favours compounds with a hit; in the whole collection about 18% have one here. The call rests on the fitted dose curve; in most records, active means well fitted curve in the direction sought with a large enough effect; inconclusive means small, poorly fitted or top-dose-only effect, or another doubt; inactive means no such curve, though single readings can be large; an effect the other way counts as inactive or inconclusive. On the % scale 0 is the no-effect control and ±100 the full control effect; potency means the concentration at half of the fitted maximal effect.

SMILES	TDP1 inh	VDR inh	KAT2A inh	PLK1 PBD inh	TDP1 cell CPT	DT40 TDP1 no CPT
Cc1ccc(-c2nnc(-c3ccccc3S(=O)(=O)Cc3ccc(Cl)cc3)o2)cc1	4%	13%	-2%	-2%	u	23µM*
c1ccc2c(c1)[nH]c1nc(SCCN3CCOCC3)nnc12	8%	-1%	-8%	27µM*	-21%	u
C1=C(c2ccccc2)CCN(c2nc3ccccc3n3cnnc23)C1	9%	-30%	-9%	-24%	u	16µM*
CCc1nc2ccc(C(=O)NCc3ccccc3OC)cn2c1N(CC)CCOC	x	x	x	-1%	16µM*	16µM*
Cc1ccc(C(=O)Oc2ccc(Cl)c3cccnc23)cc1[N+](=O)[O-]	4%	-26%	-13%	-7%	u	21µM*
COc1ccc(Nc2cccccc2=O)cc1	4%	-1%	-10%	1%	u	-18%
Cc1nc2c(C)cccc2c2c1CCN2c1ccccc1F	x	-3%	-7%	-22%	15µM*	21µM*
CCOC(=O)N1CCN(S(=O)(=O)c2ccc(OCC)c3ccccc23)CC1	2%	-12%	-11%	-10%	16µM*	23µM*
O=C(COc1ccc(Cl)cc1Br)N1CCN(c2ncccn2)CC1	5%	6%	-7%	-5%	u	-18%
CC(C)C[C@H](NC(=O)c1nc[nH]c1C(=O)NCC(=O)OCc1ccccc1)C(=O)OC(C)(C)C	x	8%	u	-1%	u	u
COC(=O)c1cc(OC(=O)CCc2ccc(OC)c(OC)c2)cc(C(=O)OC)c1	0%	2%	-6%	-7%	4%	-4%
C=CCOc1ccc(NC(=O)C(=O)NCCCn2ccnc2)cc1	4%	-3%	u	-1%	-14%	-8%
C=CCOc1ccc(CC(=O)O)cc1Cl	4%	-2%	39%	x	0%	2%
CC(=O)c1ccc(N2CCN(C(=O)c3cccs3)C(C)C2)c(F)c1 (centres undefined)	8%	-4%	-1%	-9%	u	21µM*
COc1ccc(CNC(=O)C(c2ccco2)N(C(=O)c2ccccn2)c2ccccc2)cc1 (centres undefined)	0%	0%	0%	-10%	10µM*	23µM*
O=C(C1CCCN(S(=O)(=O)c2cccnc2)C1)N1CCN(c2ccccn2)CC1 (centres undefined)	3%	-2%	-1%	-8%	-16%	u
CN(C)c1ccc(/C=C2\CCCCC2=O)cc1	4%	17%	-13%	-12%	20µM*	u
CCOC(=O)C1CCCN(C(=O)COc2ccc(C(=O)c3ccc(F)cc3)cc2)C1 (centres undefined)	-2%	-11%	-2%	0%	18µM*	u
O=C(NCc1ccccc1)c1onc(CSc2ccc(F)cc2)c1C(=O)NCc1ccccc1	x	-15%	x	5%	18µM*	u
O=C(NCCc1c[nH]c2ccccc12)c1cc(S(=O)(=O)N2CCCCC2)ccc1N1CCOCC1	8%	-9%	-9%	-9%	u	13µM*
CC1(C)Cc2c(c(N3CCCC3)[nH]c(=S)c2C#N)CO1	6%	x	-15%	x	x	x
CN(C(=O)CSc1nc2ccccc2[nH]1)c1ccc(F)cc1	-1%	-17%	-4%	x	-14%	-16%
CC1=C(C(=O)Nc2ccccc2)C(c2cccnc2)n2nc(SCc3ccccc3F)nc2N1 (centres undefined)	-3%	-22%	-6%	x	-15%	-8%
CCOc1ccc(C(c2c(O)cc(C)n(CCOC)c2=O)N2CCN(c3ccccc3)CC2)cc1 (centres undefined)	0%	u	-6%	x	1%	-9%
COc1ccc(C(O)(CCN2CCCCC2)C2CCCCC2)cc1 (centres undefined)	x	u	-3%	-24%	u	21µM*
SMILES	TDP1 inh	VDR inh	KAT2A inh	PLK1 PBD inh	TDP1 cell CPT	DT40 TDP1 no CPT
CCc1ccc(C(=O)OCC(=O)Nc2c(C)n(C)n(-c3ccccc3)c2=O)cc1	x	x	x	-16%	-7%	-2%
O=C(c1cccc(OC2CCN(Cc3ccc(F)cc3)CC2)c1)N1CCCC1	x	-18%	-3%	21µM*	u	-8%
O=C(NC1CC1)c1cccc(Nc2ccc(-c3ccc4c(c3)OCCO4)nn2)c1	8%	-17%	-25%	-7%	21µM*	12µM*
CCNC(=O)c1c(NC(=O)Cc2coc3cc(C)ccc23)sc2c1CCCC2	4%	6%	-3%	x	12µM*	18µM*
CN1CCN(C(=O)/C=C/c2c(F)cccc2Cl)CC1	4%[56.1 µM]	-6%	-11%	-9%	2%	12%
CCOc1cc(/C=C2\COc3ccccc3C2=O)ccc1OCC(=O)N(C)C	3%	50µM*	-10%	-10%	u	10µM*
COC(=O)c1c(NC(=O)c2ccccc2F)sc(C(=O)N2CCOCC2)c1C	x	-19%	-7%	0%	-26%	u
COc1cccc(N=Nc2c(=O)[nH]n3c(=O)c4c([nH]c23)CCC4)c1	u	-13%	-14%	30µM*	-25%	u
CCc1nc2c(OCc3ccc(Cl)cc3)cccn2c1N(C)C(=O)c1ccco1	x	x	x	-15%	16µM*	21µM*
CC1CCCC(C)N1C(=O)COC(=O)CNS(=O)(=O)c1ccc2ccccc2c1 (centres undefined)	x	x	x	3%	-3%	5%
COc1cccc(CNCCSc2nnnn2C)c1OCc1ccccc1F	5%	0%	-7%	x	u	u
O=C(O)c1ccc2c3c(ncnc13)-c1ccccc1C2=O	-2%	-12%	-12%	u	23µM*	23µM*
CC(=O)c1cc2c(cc1NC(=O)Cc1c(C)noc1C)OCO2	1%	-7%	-2%	-2%	u	-22%
Cc1onc(-c2c(F)cccc2Cl)c1-c1nnc(-c2ccc(C(F)(F)F)cc2)o1	-4%	-4%	-13%	3%	u	u
O=C1C2CCCN2C(=S)N1c1ccccc1 (centres undefined)	x	-6%	-2%	13µM*	1%	3%
COc1cc(C#N)c(NC(=O)CN2CCC(C(N)=O)CC2)cc1OC	4%	22%	-12%	3%	-10%	16%
